Rows were chosen to be rich in hits. Some 17% of all compounds tested hit in one or more screens of this group.
TDP1 cell CPT – growth inhibition of DT40 Tdp1-/-;hTDP1 cells with camptothecin (screen for TDP1 inhibitors) | chicken DT40 Tdp1-/-;hTDP1 cells + 20 nM CPT, ATP luminescence, 48 h | Potency, µM (top dose mostly 46.2 µM), inactives show at the top dose activity change, negative = growth inhibition, actives largely listed as inhibitors | 420,000 tested, 12% active; also: % is scaled to controls: 0 for no effect and ±100 for the full control effect; nearly all actives have a fitted effect of over 55% in size
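Chicken DT40 Tdp1-/- cells stably complemented with human TDP1 were seeded at 400 cells/well in medium containing 20 nM camptothecin, exposed to pin-transferred compounds, and grown at 37 °C for at least 48 hr. Viability was read as ATP luminescence.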
TDP1 cell noCPT – qHTS for Inhibitors of human tyrosyl-DNA phosphodiesterase 1 (TDP1): qHTS in cells in absence of CPT; DT40 Tdp1-/- hTDP1 cells, no CPT, ATP luminescence, 48 h; Potency, µM (highest dose often 46.2 µM), without a hit: at the highest dose activity change, negative = growth inhibition, usual class: inhibitors; 420,000 tested, 15% active; AID 686978, 2013; also: % is scaled to controls: 0 for no effect and ±100 for the full control effect; nearly all actives have a fitted effect of over 55% in size
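Chicken DT40 Tdp1-/- cells complemented with human TDP1, screened without camptothecin (DMSO vehicle only), 400 cells/well. Compounds pin-transferred, cells incubated at 37 °C for at least 48 hr. Growth read as ATP-dependent luminescence (CellTiter-Glo, 30 min at RT).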
HT1080 IDH1KD tx – toxicity to HT-1080 IDH1 knockdown cells (counter line); HT-1080 IDH1 knockdown viability, ATP luminescence, 48 h; AID 686971; 360,000 tested, 2% active; Potency, µM (highest dose often 46.1 µM), for the others: at the highest dose activity, negative = toxicity, usual class: cytotoxic;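 also: 0% = DMSO wells and -100% = cell-free medium wells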
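Viability of IDH1-knockdown HT-1080 fibrosarcoma cells was assessed by CellTiter-Glo after 48 h at 37 °C with titrated compound; concentration-effect curves were classified by fit quality and response size.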
HepG2 tox – counter-screen for TGF-b inhibitors: cytotoxicity in HepG2 cells; HepG2 CAGA-GFP viability, ATP luminescence, 18 h; Potency, µM (top dose mostly 46.1 µM), for inactives: top-dose activity change, negative = cytotoxicity, actives largely listed as cytotoxic; 410,000 tested, 0.76% active; AID 588856
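HepG2 CAGA-GFP cells (1000/well, DMEM with 1% FBS) received compound, then TGF-beta at 500 pg/mL final, and were incubated 18 hours at 37 degrees C. Viability was read by CellTiter-Glo luminescence. Media-only wells were set as complete cell-killing and DMSO as no toxicity.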
HT1080NT lethal – kills 2HG-producing HT-1080-NT fibrosarcoma cells | HT-1080-NT fibrosarcoma viability, CellTiter-Glo ATP luminescence, 48 h | Potency, µM (top dose mostly 46.1 µM), inactives show top-dose activity, negative = less viability, usual class: cytotoxic | 360,000 tested, 1.6% active;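 also: NT is the 2HG producing partner of a matched IDH1 knockdown line; 0% = DMSO-treated cells and -100% = media-only wells without cells; nearly all actives have a fitted effect of over 55% in size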
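750 cells/well, RPMI + 5% FBS; 2 h settle, compound pin-transfer, 48 h at 37 degrees C. CellTiter-Glo 10 min RT, luminescence. Normalized to DMSO and media-only wells.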
TGFb SMAD3 inh – TGF-b pathway inhibition | HepG2 CAGA-GFP TGF-b/SMAD3 reporter, GFP fluorescence, 18 h; TGF-beta stimulated, 500 pg/mL final | Potency, µM (doses to about 46.1 µM), inactives show top-dose activity, negative = inhibition, actives largely listed as inhibitors | 410,000 tested, 1.2% active | AID 588855; also: % is scaled to controls: 0 for no effect and ±100 for the full control effect; nearly all actives have a fitted effect of over 65% in size
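Inhibition was scored as loss of TGF-beta-induced (500 pg/mL final, 18 hours, 37 degrees C) GFP in HEPG2 cells carrying a CAGA-GFP reporter, in DMEM with 1% FBS. Well GFP was summed per cell; Activity was normalised to unstimulated and stimulated DMSO wells, then concentration-response fitting.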
* marks the source's active call; other numbers are inactive results; ? = inconclusive; nt = no result given. Calls follow the shape of the dose curve; as a rule, active = well fitted curve in the direction sought with a large enough effect; inconclusive = small, poorly fitted or top-dose-only effect, or another doubt; inactive = no such curve, though single readings can be large; an effect the other way counts as inactive or inconclusive. Potency is read from the fitted curve at half-maximal effect.

SMILES	TDP1 cell CPT	TDP1 cell noCPT	HT1080 IDH1KD tx	HepG2 tox	HT1080NT lethal	TGFb SMAD3 inh
O=C(O)COc1ccccc1C(Nc1ccccn1)c1cc(Cl)c2cccnc2c1O (configuration not stated)	-25%	?	12%	-3%	8%	-30%
CCCn1cc(S(=O)(=O)c2ccc(C)c(C)c2)c(=O)c2cc(F)c(N3CCCCC3)cc21	?	?	nt	-21%	nt	-25%
O=C(Cc1cc2ccccc2o1)NCc1ccc(F)cc1	21µM*	23µM*	-11%	-16%	?	2%
O=C(c1ccco1)N1CCCC(c2ccccc2)C1 (configuration not stated)	-1%	-28%	14%	-3%	27%	-15%
CCn1cc(S(=O)(=O)c2ccc(C)cc2)c(=O)c2cc(F)c(N3CCCCCC3)cc21	16µM*	18µM*	nt	7%	nt	2%
Cc1cc(C=O)sc1[B-](F)(F)F	-1%	-12%	0%	-24%	-4%	4%
CC1CC(C)CN(C(=O)CCNS(=O)(=O)c2cccs2)C1 (configuration not stated)	-24%	-9%	-3%	-1%	1%	5%
CCOc1ccc(S(=O)(=O)Nc2cc(Cl)ccc2OC)c2cccnc12	15µM*	15µM*	nt	-27%	nt	?
CCCCC(=O)Oc1c(S(=O)(=O)c2ccccc2)c(C)nn1C(C)(C)C	17%	?	?	-12%	?	?
Cc1cc(C)c2cc(CN(Cc3nnnn3C3CCCCC3)CC3CCCO3)c(=O)[nH]c2c1 (configuration not stated)	?	13µM*	?	-44%	?	?
Cc1ccc(NC(=O)c2cc(S(=O)(=O)N3CCCc4ccccc43)ccc2F)cc1F	16µM*	6.5µM*	nt	-7%	nt	?
O=S(=O)(c1ccc(F)cc1)N(Cc1nc(-c2ccc(Cl)cc2)no1)C1CCCCC1	?	26µM*	nt	4%	nt	-6%
CCOC(=O)c1c(NC(=O)C2C3C=CC(C3)C2C(=O)O)sc2c1CCC(CC)C2 (configuration not stated)	16µM*	?	?	-39%	?	-9%
COc1cc(-c2noc(C)c2C(=O)NCc2ccc(C)o2)cc(OC)c1OC	?	?	12%	1%	0%	3%
Cc1cc2cc(CCNS(=O)(=O)c3ccc(Br)cc3)c(=O)[nH]c2cc1C	?	?	nt	-10%	nt	-25%
CCOC(=O)C1=C(COc2ccc(C)cc2)NC(=O)NC1c1cc(C)ccc1C (configuration not stated)	23µM*	12µM*	10%	18%	12%	?
CC1=Nc2cc(C(=O)NC3CCCCC3)ccc2Sc2ccc(Cl)cc21	0.82µM*	1µM*	nt	-16%	nt	?
O=C(NC(=S)NCCc1ccccc1)C1CCCCC1	3%	-24%	-7%	-28%	-6%	?
Cc1cccc(CC(=O)NCCc2csc(-c3ccc(C(F)(F)F)cc3)n2)c1	16µM*	15µM*	nt	-103%	nt	0%
COc1ccc(-c2cc(C(=O)Nc3cc(Cl)ccc3O)no2)cc1	?	?	22%	2%	?	16%
CN1CCN(c2ccc(Cl)cc2NC(=O)c2ccc(S(=O)(=O)N(C)C)cc2)CC1	18µM*	?	-13%	-13%	-14%	-9%
CCCCC	-10%	0%	nt	nt	nt	nt
O=C(c1ccc(F)cc1)N1CCCC(C(=O)N2CCc3ccccc3C2)C1 (configuration not stated)	?	-25%	-1%	2%	3%	-7%
Cc1ccc(C)c(N2CCN(C(=O)CCc3nc(-c4ccc(F)cc4)no3)CC2)c1	3%	-24%	1%	-15%	7%	?
O=c1[nH][nH]c(=O)c2cc([N+](=O)[O-])ccc12	-13%	?	5%	16%	18%	4%
SMILES	TDP1 cell CPT	TDP1 cell noCPT	HT1080 IDH1KD tx	HepG2 tox	HT1080NT lethal	TGFb SMAD3 inh
CC(=O)Nc1ccc(NC(=O)c2cccc(S(=O)(=O)N3CCCCCC3)c2)cc1	?	?	?	-14%	-27%	-27%
CC/C(=N\NS(=O)(=O)c1ccc(C)cc1)c1ccco1	14%	-1%	-2%	-4%	5%	21%
COC(=O)c1ccc(Nc2nc(N3CCOCC3)nc(N3CCOCC3)n2)cc1	?	-24%	0%	-3%	-2%	-10%
Cc1ccc(C(OCCN(C)C)c2cccc(C(F)(F)F)c2)cc1 (configuration not stated)	23µM*	23µM*	-20%	-46%	-20%	?
N#Cc1ncc(-c2ccc3c(c2)OCCOCCOCCOCCOCCO3)nc1C#N	12µM*	13µM*	11%	4%	2%	11%
CCN1/C(=C/c2sc(-c3ccccc3C)c[n+]2C)Sc2ccccc21	0.26µM*	0.21µM*	2.1µM*	-31%	2.1µM*	2.5µM*
Cc1ccc(-c2cc(C(=O)N(C)Cc3cnn(C)c3C)c3cc(Br)ccc3n2)cc1	7.3µM*	10µM*	-12%	-37%	-6%	-11%

High-throughput results (PubChem BioAssay)
